NR5A2 inv ag – suppresses constitutive activity of human LRH-1 | O00482 | HEK293T StAR-luciferase reporter, LRH-1 transfected, 24 h | inhibition, % at 3.6 µM | 0.13% of 360,000 active | AID 602396;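 active = inhibition above the mean inhibition of all tested compounds plus 3 SD, cut at about 73% in these data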;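 also: 0% = DMSO wells and 100% = reporter-only cells lacking LRH-1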
Target sequence (O00482 whole entry, looked up): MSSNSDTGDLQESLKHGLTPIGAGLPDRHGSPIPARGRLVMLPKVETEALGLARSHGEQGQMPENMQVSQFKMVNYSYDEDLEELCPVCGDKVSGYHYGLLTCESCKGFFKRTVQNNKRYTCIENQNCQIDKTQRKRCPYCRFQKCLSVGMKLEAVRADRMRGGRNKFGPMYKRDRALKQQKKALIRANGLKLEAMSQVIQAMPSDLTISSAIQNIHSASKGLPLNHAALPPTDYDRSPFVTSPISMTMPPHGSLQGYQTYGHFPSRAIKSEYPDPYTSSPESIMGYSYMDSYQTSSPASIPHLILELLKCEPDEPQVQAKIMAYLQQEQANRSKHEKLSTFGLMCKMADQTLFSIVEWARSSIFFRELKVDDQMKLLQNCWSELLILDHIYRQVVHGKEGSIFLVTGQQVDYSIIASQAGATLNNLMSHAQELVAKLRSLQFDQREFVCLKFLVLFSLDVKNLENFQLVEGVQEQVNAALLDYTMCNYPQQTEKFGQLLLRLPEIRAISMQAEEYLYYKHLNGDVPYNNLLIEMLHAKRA
GalR3 antag – human GalR3 antagonism; inhibition, % at 3 µM; HEK293 GalR3-CNG cAMP membrane potential fluorescence; galR3 body fused to GalR1 C-terminus; O60755; 0.44% of 360,000 active;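 active = inhibition above the screen-wide average plus 3 SD, cut at about 13% in these data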;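 also: forskolin and galanin both at EC90 stimulate the cells; cAMP rise reported by CNG channel membrane potential dye signal; 0% = forskolin plus galanin with DMSO and 100% = forskolin alone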
NCOA2 inhibitor – inhibits human steroid receptor coactivator 2; Q15596; inhibition, % at 9 µM; 0.17% of 370,000 active; HEK293 GAL4-SRC2 luciferase reporter, luminescence;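 active = inhibition above the mean inhibition of all tested compounds plus 3 SD, set per campaign, cut at about 52% in these data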;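 also: 0% = DMSO treated cells and 100% = cells given Gossypol at 36 µM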
SRC3 inh – inhibits human SRC3 coactivator. Q9Y6Q9. HEK293 GAL4-SRC3 luciferase reporter, luminescence. inhibition, % at 3.6 µM. 0.17% of 360,000 active. AID 588352;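 active = inhibition above a per-campaign cutoff, the mean of all compounds plus 3 SD, cut at about 60% in these data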;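 also: 0% = DMSO-treated cells and 100% = gossypol-treated cells at 36 µM; higher means less SRC3-driven luciferase light from the GAL4 reporter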
COUP-TFII inh – NR2F2 (human) inhibition, primary screen | P24468 | 0.7% of 370,000 active | HEK293T NGFI-A luciferase reporter, luminescence | AID 686940 | inhibition, % at 8.6 µM;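 active = inhibition above a per-plate cutoff, mean inhibition of test wells between control levels plus 3 SD, cut at about 38% in these data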;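 also: cells cotransfected with COUP-TFII expression vector driving the NGFI-A reporter; 0% = median of COUP-TF2 test wells and 100% = reporter-only cells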
SRC1 inh – human NCOA1 inhibition. inhibition, % at 3.6 µM. 0.12% of 360,000 active. HEK293 GAL4-SRC1 luciferase reporter, luminescence. Q15788;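 active = inhibition above the campaign mean plus 3 SD, with each screening campaign given its own cutoff, cut at about 60% in these data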;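 also: 0% = DMSO treated cells and 100% = gossypol at 36 µM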
Gal4-VP16 ctr – inhibits VP16 reporter, flagging COUP-TFII antagonist hits. AID 687007. shares compounds with COUP-TFII inh. HEK293 Gal4-VP16 luciferase reporter, luminescence. 25% of 2,500 active. inhibition, % at 8.5 µM; in the data active = inhibition above about 13%
COUP-TFII conf – COUP-TFII (NR2F2) inhibition, confirmation assay. shares compounds with COUP-TFII inh. HEK293 NGFI-A luciferase reporter, luminescence. inhibition, % at 8.5 µM. 45% of 2,500 active;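 active = mean inhibition over three repeats above a set limit taken from the earlier primary screen, cut at about 38% in these data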;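 also: 100% = cells given the luciferase reporter alone without the COUP-TF2 vector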
Active calls of the source: *; . = not tested or not shown. Only some compounds are listed: those with a hit (about 1.1% of all), similar ones and a draw of the others.

SMILES | NR5A2 inv ag | GalR3 antag | NCOA2 inhibitor | SRC3 inh | COUP-TFII inh | SRC1 inh | Gal4-VP16 ctr | COUP-TFII conf
O=C(c1cc2ccccc2o1)N1CCN(C/C=C/c2ccccc2)CC1 | 6 | -1 | -8 | 14 | 38* | -6 | -3 | 3
Cc1ccc(N2CC(NS(=O)(=O)c3cccnc3)CC2=O)cc1C (stereo not drawn) | -5 | -4 | -14 | 1 | -37 | 7 | . | .
COCCCNS(=O)(=O)c1ccc(S(=O)(=O)N2CCCC2)cc1 | 3 | -6 | -30 | 3 | 4 | -13 | . | .
Cc1cc(C)c(C#N)c(SCC(=O)c2ccccc2)n1 | 16 | -5 | 5 | -39 | 8 | -25 | . | .
COc1ccc(C(=O)Nc2cc(S(=O)(=O)N3CCCCC3)ccc2OC)cc1 | -2 | -4 | -14 | 10 | 0 | -10 | . | .
Cc1ccc(Cn2ccc(NC(=O)c3cc(C4CC4)on3)n2)cc1 | -3 | -1 | 18 | -5 | 39* | 10 | -7 | -9
NS(=O)(=O)OCCCc1ccccc1 | 12 | 0 | -17 | -12 | -16 | 0 | . | .
O=C1CC(c2ccc(S(=O)(=O)NCCOc3ccccc3)cc2)CN1 (stereo not drawn) | -14 | -6 | 0 | 9 | 6 | -3 | . | .
COc1ccc(-c2cc(C)no2)cc1S(=O)(=O)NCCCN1CCN(c2ccccc2)CC1 | -8 | -5 | -32 | 12 | 6 | 4 | . | .
O=C(CN1C(=O)C(c2ccc(F)cc2)=NC12CCCC2)Nc1ccc(F)cc1 | 41 | . | 21 | 24 | 39* | 16 | -5 | 28
CC(C)(C)c1ccc(C2CC2C(=O)N/N=C\c2ccc[nH]2)cc1 (stereo not drawn) | 89* | 2 | -14 | 71* | 42* | 23 | 0 | 64*
CC(=O)c1c(C)[nH]c(C(=O)OCC(=O)Nc2ccc(Cl)c(S(=O)(=O)N(C)C)c2)c1C | 19 | -7 | 14 | 19 | 45* | 10 | -3 | 14
CC(=O)N1CCN(CC(O)COc2ccc(S(=O)(=O)N3CCOCC3)cc2)CC1 (stereo not drawn) | -4 | -1 | 18 | -31 | 5 | -1 | . | .
CC(C)N1CCN(Cc2ccc(C#CCCO)cc2)CC1CCO (stereo not drawn) | 10 | -1 | 1 | -6 | -7 | 4 | . | .
Cc1ccc(C(=O)O/N=C(\N)c2ccccn2)c(C)c1 | 72 | -6 | 77* | 70* | 78* | 57 | 65* | 84*
CN(C)c1ccc(C(=O)OCc2ccccc2)cc1 | -38 | -1 | -59 | -23 | -28 | -33 | . | .
O=[N+]([O-])c1ccc(N2CCN(Cc3cccc([N+](=O)[O-])c3)CC2)cc1 | 31 | -11 | 27 | -1 | 18 | -4 | . | .
CSc1nc2ccccc2n1Cc1cccc([N+](=O)[O-])c1 | -1 | 0 | -2 | 11 | 0 | -29 | . | .
COc1ccc(OC)c(C(c2c(C)[nH][nH]c2=O)c2c(C)[nH][nH]c2=O)c1 | 13 | -6 | -8 | 2 | 17 | 22 | . | .
COc1cc(C[C@@H]2C(=O)OC[C@H]2Cc2ccc(OC)c(OC)c2)ccc1O | 43 | 102* | 17 | 20 | 70* | 22 | 0 | 57*
COc1cc(/C=C2\COC/C(=C\c3cc(OC)c(OC)c(OC)c3)C2=O)cc(OC)c1OC | -12 | -1 | 75* | 3 | 60* | -187 | 92* | 103*
CC1(C)C(N(O)C(=O)Nc2ccccc2)N(c2cccc(Cl)c2)C(=O)N1O (stereo not drawn) | -5 | -1 | 10 | 19 | 10 | -7 | . | .
C#CCN(C[C@@H]1[C@@H](OC(=O)NCc2ccccc2F)[C@@H](OC(=O)NCc2ccccc2F)Cn2c(=O)ccc(=O)n21)S(=O)(=O)c1ccc(C)cc1 | 25 | -5 | 22 | 36 | 63* | 5 | 23* | 37
N=c1c[n+](N2CCOCC2)[n-]o1 | 6 | . | 21 | 5 | -3 | 4 | . | .
CC(=O)CCSc1ncnc2sc(-c3ccccc3)cc12 | -166 | -2 | -74 | -68 | -26 | -110 | . | .
SMILES | NR5A2 inv ag | GalR3 antag | NCOA2 inhibitor | SRC3 inh | COUP-TFII inh | SRC1 inh | Gal4-VP16 ctr | COUP-TFII conf
O=C(O)c1ccc(N/N=C/c2ccc3nccnc3c2)cc1 | 41 | 3 | 68* | 62* | 67* | 37 | 17* | 59*
O=C(Nc1nc(-c2ccc(S(=O)(=O)N3CCCCCC3)cc2)cs1)c1ccccc1 | 11 | -5 | 16 | 29 | 54* | 26 | 4 | 34
Cc1nn(C(C)(C)C)c(C)c1/C=N/OC(=O)Nc1ccc(Cl)cc1 | 94* | -7 | 91* | 93* | 99* | 93* | 94* | 107*
COc1cc(/C=N/NC(N)=S)cc(Br)c1OCc1ccccc1F | 64 | -9 | 23 | 37 | 52* | 10 | 24* | 51*
O=C(C1CCN(c2ncnc3c2nc2n3CCCCC2)CC1)N1CCN(c2cccc(Cl)c2)CC1 | 12 | -8 | 23 | 25 | 50* | 16 | 0 | 23
Cc1ccc(-n2c(SCC(=O)N3CC(=O)Nc4ccccc43)nc3ccccc3c2=O)cc1C | -8 | -3 | -6 | -3 | -2 | 2 | . | .
Cc1ccc(NC(=O)c2ccccc2NS(=O)(=O)c2ccc(F)cc2)cc1S(=O)(=O)N1CCCCC1 | 19 | -4 | 35 | 39 | 38* | 6 | -9 | 13
Cc1c(NC(=O)CN2C(=O)NC(C)(c3ccc(Cl)cc3)C2=O)c(=O)n(-c2ccccc2)n1C (stereo not drawn) | -10 | -6 | 3 | 21 | 21 | -4 | . | .
OC[C@@H]1CN(Cc2ccc(-c3ccccc3)cc2)C[C@H](n2cnc3c(Nc4ccccc4)ncnc32)O1 | -15 | -8 | 32 | 8 | 59* | 6 | 1 | 30
CC1CCN(S(=O)(=O)c2ccc(C(=O)N3CCN(c4ccccc4F)CC3)cc2)CC1 | -14 | -9 | -10 | 11 | 0 | -9 | . | .
COc1ccc(C(=O)NNC(=O)c2ccccn2)cc1 | -101 | -5 | 36 | -8 | 46* | -42 | -112 | -64
NS(=O)(=O)c1ccc(CCNc2nn3c(-c4cccc(OC(F)(F)F)c4)cnc3s2)cc1 | 5 | 4 | -14 | 7 | 71* | 24 | 14* | 57*
O=C(Nc1ccc(Cl)c(S(=O)(=O)N2CCCCC2)c1)c1cccnc1 | 23 | -6 | 16 | 10 | 35 | 17 | . | .
Cc1c(CCC(=O)N[C@@H](CCCNC(N)=O)C(=O)O)c(=O)oc2cc3oc4c(c3cc12)CCCC4 | -1 | -9 | 68* | -1 | 53* | 11 | 29* | 29
COc1ccc(CCN(C)C(=O)c2cccc(S(=O)(=O)N3CCN(c4ccc(F)cc4)CC3)c2)cc1OC | 29 | 1 | 2 | 18 | 59* | 13 | 12 | 45*
Cc1c(CCC(=O)NCCCC(=O)O)c(=O)oc2cc3oc4c(c3cc12)CCCC4 | 9 | -3 | 63* | 2 | 49* | 13 | 35* | 34

From PubChem BioAssay
